{"source": "PubChem BioAssay", "note": "Activity calls are given as the source filed them."}
{"tested_on": "PRMT1 (protein arginine N-methyltransferase 1)", "test": "small molecules binding arginine methyltransferase PRMT1 – biochemical, small-molecule microarray, 635 nm fluorescence, primary screen (AID 1088);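 also: binding of Prmt1 protein to compounds spotted on small-molecule microarray slides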", "conditions": "higher = more signal"}
{"smiles": "CC(C)C(=C=CC[C@@H](O)c1cccc(OCCO)c1)C[C@@H](O)COCc1ccccc1", "composite z-score": 0.566}
{"smiles": "COC(=O)[C@@]1(Cc2ccccc2)[C@H]2c3cc(C(=O)N4CCCC4)n(CCSCCO)c3C[C@H]2CN1C(=O)c1ccccc1", "composite z-score": 0.465}
{"smiles": "CCOC(=O)C1=C[C@@H](C(C)(C)C)N(S(=O)(=O)c2ccc(C)cc2)[C@H]1c1cccc(Cl)c1", "composite z-score": 1.4}
{"smiles": "C=C[C@H](C)[C@H](OC(=O)Nc1ccc(OC)cc1)c1ccc(OCCO)cc1", "composite z-score": -0.173}
{"smiles": "C[C@]1(C(=O)O)c2ccccc2C(=O)N(Cc2ccc(OC(F)(F)F)cc2)[C@H]1c1ccc(CO)cc1", "composite z-score": -0.0461}
{"tested_on": "not listed separately", "test": "growth effects on S. cerevisiae YJM789 – YJM789 clinical isolate, OD600, 24 h, basal, primary screen (AID 1089);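 also: growth of clinical yeast isolate S. cerevisiae YJM 789 seeded 1000 cells per well; test concentration not given here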", "conditions": "higher = more signal, called active from +8 up or from −8 down"}
{"smiles": "COc1cc(NN2C(C(O)c3ccc(I)cc3)C=CC3C(=O)N(c4ccccc4)C(=O)C32)cc(OC)c1OC", "note": "(stereo unspecified)", "z-score": "0.93 (inactive)"}
{"smiles": "CN(C)CCCC[C@@H]1NC(=O)[C@@H]2C[C@H](C(=O)O)[C@H](c3cccc(OCCO)c3)N2C1=O", "z-score": "0.15 (inactive)"}
{"smiles": "CN1C(=O)C2C=CC(C(O)c3cc(C(F)(F)F)cc(C(F)(F)F)c3)N(Nc3ccccc3)C2C1=O", "note": "(stereo unspecified)", "z-score": "-0.506 (inactive)"}
{"smiles": "C=C(/C(=C/C[C@H](OC(=O)c1ccncc1)c1ccccc1OCCO)c1cnc2ccccc2c1)C(C)C", "z-score": "-2.36 (inactive)"}
{"smiles": "COC(=O)[C@@]1(Cc2ccccc2CN=[N+]=[N-])N=C(c2ccc(OCCCO)cc2)O[C@H]1c1ccccc1", "z-score": "0.682 (inactive)"}
{"smiles": "C=CCC(OC(C)=O)[C@@H]1[C@@H](N(Cc2cccc3ccccc23)C(=O)c2ccc(-c3ccccc3)cc2)c2cc(OCCCO)ccc2N1C(=O)c1ccc(-c2ccccc2)cc1", "note": "(stereo partly specified)", "z-score": "-1.05 (inactive)"}
